Out of some 320,000 compounds screened, about 3,300 (1%) were called active.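 How the source made its calls: active means every valid replicate shows activation above 250% relative to neutral control wells; inactive means the rest, any valid replicate at or below 250%.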 Only a selection was taken, and actives are over-represented in it overall.

The assay can be described thus: yeast Mot1-301 growth rescue at high temperature, primary screen, SUMOylation pathway inhibitor project, S. cerevisiae, ATP luminescence, 38.5C (AID 2716).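 Further: OY570 slx delta 5 strain wells were the positive control but not used for scaling.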 The following applies: S. cerevisiae Mot1-301 growth rescue, at 18.8 µM, stronger effect = higher value, percent above DMSO median, 100 means doubled.
For `CN(C)Cc1c(C#N)c2ccccc2n1C`, the growth rescue is 63.2% (inactive). Take `Cn1c(N)c(C(=O)COC(=O)c2ccccc2NCc2ccco2)c(=O)n(C)c1=O`: the growth rescue was 72.4% (inactive).

In the case of `CN1CCN(S(=O)(=O)c2cccc(C(=O)Nc3cccc(S(N)(=O)=O)c3)c2)CC1`, the growth rescue was -8.57% (inactive). `O=C(OCCN1C(=O)c2ccccc2C1=O)[C@@H]1CC(O)CN1S(=O)(=O)c1ccccc1[N+](=O)[O-]` (some centres not stated): the growth rescue is -16.3% (inactive). With `COc1cc(CN2CCNC(=O)C2CC(=O)NCCc2ncccc2C)cc(OC)c1` (configuration not stated), the growth rescue was 662% (active). As for `COc1ccccc1C(=O)NCC(=O)OCC(=O)Nc1nnc(-c2ccccc2)o1`, the figure is 0.619% (inactive); as for `CCCn1nc(C(=O)NNC(=O)CCOc2ccccc2OCC)c2ccccc2c1=O`, 2.71% (inactive); as for `COc1ccc(NC(=O)C2=CC(c3ccc(OC)c(OC)c3)=NS(=O)(=O)N2C)cc1`, 12.2% (inactive). For `Fc1ccccc1-c1cc2cc3c(cc2cn1)OCO3`, the growth rescue is 579% (active). With `COC(=O)Cn1cc(/C=C/[N+](=O)[O-])c2ccccc21`, the growth rescue is 5.69% (inactive). In the case of `O=C(/C=C/c1ccco1)NC(=S)N1CCCCC1`, the growth rescue was -4.55% (inactive). With `Cc1ccc(S(=O)(=O)N2CCN(c3ccccc3)CC2)cc1C`, the growth rescue was 11.5% (inactive). With `COc1ccccc1CC(=O)Nc1ccc([N+](=O)[O-])cc1OC`, the growth rescue was -7.23% (inactive).

For `CC(C)c1cc(C(=O)N/N=C/c2ccoc2)c(O)c(C(C)C)c1`, the growth rescue is 2.88% (inactive).

Regarding `COC(=O)c1cc(NC2c3ccccc3C(=O)N2c2ccc(Cl)cn2)cc(C(=O)OC)c1` (configuration not stated), the growth rescue was -1.41% (inactive). As to `Cc1ccc(C(c2sc3nc(C)nn3c2O)N2CCN(c3ccccc3)CC2)cc1` (configuration not stated), the growth rescue is 6.75% (inactive).

As for `O=C(NC1CCCC1)C(c1ccc(N2CCOCC2)cc1)N(C(=O)c1ccco1)c1ccccc1F` (configuration not stated), the growth rescue is 95.4% (inactive).

Turning to `O=C(CSc1nnc(-c2ccccn2)n1-c1ccccc1)Nc1ccc2c(c1)OCO2`, the growth rescue is 354% (active). On to `COc1ccc(Cl)cc1N(CC(=O)N1CCCCC1)S(C)(=O)=O`, for which the growth rescue is 316% (inactive). Turning to `C[C@H](CO)N1C[C@H](C)[C@H](CN(C)CC2CC2)Oc2ccc(NC(=O)CCN3CCOCC3)cc2C1=O`, the growth rescue is -13.9% (inactive).

Regarding `O=C(Nc1ccccn1)C1CCN(S(=O)(=O)c2ccc3c(c2)OCCO3)CC1`, the growth rescue is -4.76% (inactive). The value for `CC(C)C(NC(=O)c1c(F)cccc1F)C(=O)NNC(=O)c1ccccc1` (configuration not stated) was -1.01% (inactive); that for `CCOC(=O)COc1ccc([N+](=O)[O-])cc1` was 319% (inactive). Consider `Cc1ccc(C(=O)OCC(=O)N2CCCCCC2)cc1S(=O)(=O)N1CCOCC1`, for which the growth rescue is 6.73% (inactive). As for `COc1cccc(CNC(=O)Cn2c(=O)oc3cc(S(=O)(=O)N4CCCCC4)ccc32)c1`, the figure is 4.01% (inactive). Regarding `Cc1cccc(C(=O)Nc2ccccc2N2CCN(c3ccc(F)cc3)CC2)c1`, the growth rescue was 0.874% (inactive). As for `COc1cc(OC)cc(C(=O)NCC(=O)OCC(=O)NC(C)CCc2ccccc2)c1` (configuration not stated), the figure is -11.2% (inactive); as for `COc1ccc(N(CC(=O)Nc2cccc3ccccc23)S(C)(=O)=O)c(OC)c1`, 9.81% (inactive); as for `CCCCCCOc1ccc(OC(=O)c2cccnc2)cc1`, 329% (active). Consider `COc1cccc(NC(=O)c2ccc(Cn3cc([N+](=O)[O-])cn3)o2)c1`, for which the growth rescue is -22.4% (inactive). The value for `COc1ccc(OC)c(-n2cc3c(=O)n(C)c(=O)n(C)c3c2)c1` was 2.1% (inactive); that for `CCOc1ncccc1C(=O)Nc1ccc2c(c1)OCCO2` was 6.77% (inactive).

In the case of `COc1ccc(C)cc1NC(=O)C(Sc1ccccc1)c1ccccc1` (configuration not stated), the growth rescue is -9.29% (inactive).

Turning to `Cc1cc(C)c2c(Cn3ccnc3)cc(=O)oc2c1`, the growth rescue is 620% (active). In the case of `Cc1cc(C)nc(SCc2nnc(SCC(=O)Nc3ncc(C)s3)n2Cc2ccco2)n1`, the growth rescue is -12% (inactive).

In the case of `COC(=O)c1scc(C)c1NC(=O)CSc1ccc(Cl)cc1`, the growth rescue is -2.32% (inactive).

In the case of `CSc1ccc(S(=O)(=O)NC2CCCCC2)cc1`, the growth rescue is 5.7% (inactive). For the molecule `O=C(c1c(F)cccc1F)N1CCN(S(=O)(=O)c2ccc3c(c2)OCCO3)CC1`, the growth rescue is 3.47% (inactive). Consider `O=C(Cn1ccc2cc(S(=O)(=O)N3CCCC3)ccc21)NCc1ccccc1`, for which the growth rescue was -15.1% (inactive). With `CN(CCO)c1ccc(/C=N/Nc2nncc3ccccc23)cc1`, the growth rescue is 20.6% (inactive).

With `O=C(COC(=O)c1ccccc1C(=O)c1ccccc1)c1ccco1`, the growth rescue is 524% (active).

Regarding `COCCCNC(=O)C1CCC(CNS(=O)(=O)c2ccc(OC)cc2)CC1` (configuration not stated), the growth rescue is -13.1% (inactive). Turning to `O=C(OCC(=O)N1CCOCC1)c1ccc(N2CCOCC2)c([N+](=O)[O-])c1`, the growth rescue was 15.5% (inactive). For the molecule `O=C(c1ccc(F)cc1)c1c[nH]c(C(=O)NCc2cccnc2)c1`, the growth rescue was -16% (inactive).

With `Cn1c(C(=O)NCCc2ccsc2)cc2c(=O)n(C)c3ccccc3c21`, the growth rescue was 385% (active). For `Cc1nc2ccc(NC(=O)c3cccc(S(=O)(=O)N4CCOCC4)c3)cc2s1`, the growth rescue was -14.6% (inactive). As to `CCCCc1c(O)nc2n(c1=O)CCS2`, the growth rescue was -12.2% (inactive). In the case of `NC1=C([N+](=O)[O-])C(c2ccccc2)C2=C(CCCC2=O)O1` (configuration not stated), the growth rescue was -9.51% (inactive). In the case of `CCCc1cc(=S)n2c([nH]c3ccccc32)c1C#N`, the growth rescue is 490% (active). In the case of `CCCCNC(=O)c1ccccc1NC(=O)C1=C(C)OCCS1`, the growth rescue is 548% (active).

With `O=c1c2c(ncn1Cc1ccccc1)nc1n2CCC1`, the growth rescue was 490% (active). Regarding `CCc1cc2c(=O)c(-c3ccon3)c(N)oc2cc1OC`, the growth rescue is -11.8% (inactive). As to `O=C(NCC#CCSc1nnc(-c2cccc3ccccc23)o1)c1cccs1`, the growth rescue was -7.8% (inactive). Take `COc1ccc(S(=O)(=O)N2CCOC2CNC(=O)C(=O)NCc2ccncc2)cc1C` (configuration not stated): the growth rescue is 392% (active). With `O=C1C=CN2CCCC2CC1` (configuration not stated), the growth rescue is 51.5% (inactive). Turning to `CC1C(=O)N2CCCc3cc(S(=O)(=O)NCc4ccc(F)cc4)cc1c32` (configuration not stated), the growth rescue was -4.02% (inactive). On to `O=C(COc1ccccc1[N+](=O)[O-])NC1CC1`, for which the growth rescue is 1.86% (inactive).

Source of the values: PubChem BioAssay AID2716 (Broad Institute, 2010).
